Measured values reported in PubChem BioAssay (Tox21).
Calls of active or inactive are those of the source. Unless noted, the call rests on the fitted dose curve; in most records, active means well fitted curve in the direction sought with a large enough effect in the repeat runs; inconclusive means weak or mixed curves; inactive means no such curve, though single readings can be large; an effect the other way counts as inactive or inconclusive.

Tests used:
[1] = qHTS assay for identifying genotoxic compounds that show differential cytotoxicity against isogenic chicken DT40 cell lines with known DNA damage response pathways - wild type cell line (AID 743012); further: nearly all actives have a fitted effect of over 60% in size; further: potency means the concentration at half of the fitted maximal effect
Summary of the method: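 Viability by ATP luminescence (CellTiter-Glo, 30 min RT) after 40 h compound treatment at 37 C/5% CO2, using 300 parental DNA repair-proficient DT40 cells per well.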

[2] = qHTS assay for identifying genotoxic compounds that show differential cytotoxicity against isogenic chicken DT40 cell lines with known DNA damage response pathways - Rev3 mutant cell line (AID 743014); further: nearly all actives have a fitted effect of over 55% in size; further: potency means the concentration at half of the fitted maximal effect
[3] = qHTS assay for identifying genotoxic compounds that show differential cytotoxicity against isogenic chicken DT40 cell lines with known DNA damage response pathways - Rad54/Ku70 mutant cell line (AID 743015); further: nearly all actives have a fitted effect of over 60% in size; further: potency means the concentration at half of the fitted maximal effect
[4] = qHTS assay to identify small molecule antagonists of the thyroid receptor (TR) signaling pathway - cell viability counter screen (AID 743064); further: nearly all actives have a fitted effect of over 50% in size; further: potency means the concentration at half of the fitted maximal effect
Summary of the method: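 Rat GH3 pituitary tumor cells stably expressing two TR response elements driving luciferase were plated, rested 4 h, then dosed with library compounds and T3 (1 nM final). After 23.5 h at 37 °C, CellTiter-Fluor was added for 30 min and fluorescence recorded.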

[5] = qHTS assay to identify small molecule antagonists of the thyroid receptor (TR) signaling pathway (AID 743065); further: nearly all actives have a fitted effect of over 55% in size; further: potency means the concentration at half of the fitted maximal effect
Summary of the method: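 GH3.TRE-Luc rat pituitary cells (two TREs driving luciferase) were dosed with compound, then stimulated with 1 nM T3 (final) for 23.5 h at 37 C. ONE-Glo luminescence was the read-out, with CellTiter-Fluor fluorescence as the cytotoxicity counter-screen.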

[6] = target: Estrogen receptor (Homo sapiens) (UniProt P03372); experiment: qHTS assay to identify small molecule antagonists of the estrogen receptor alpha (ER-alpha) signaling pathway (AID 743069; active means well fitted curve in the direction sought with a large enough effect in the signal ratio in the repeat runs, not every such curve was filed as active; inconclusive means weak or mixed curves, or effect the other way; inactive means no such curve, though single readings can be large or run the other way; the % refers to the signal ratio; further: potency means the concentration at half of the fitted maximal effect)
Chain of Estrogen receptor (Homo sapiens) (P03372 whole entry, looked up): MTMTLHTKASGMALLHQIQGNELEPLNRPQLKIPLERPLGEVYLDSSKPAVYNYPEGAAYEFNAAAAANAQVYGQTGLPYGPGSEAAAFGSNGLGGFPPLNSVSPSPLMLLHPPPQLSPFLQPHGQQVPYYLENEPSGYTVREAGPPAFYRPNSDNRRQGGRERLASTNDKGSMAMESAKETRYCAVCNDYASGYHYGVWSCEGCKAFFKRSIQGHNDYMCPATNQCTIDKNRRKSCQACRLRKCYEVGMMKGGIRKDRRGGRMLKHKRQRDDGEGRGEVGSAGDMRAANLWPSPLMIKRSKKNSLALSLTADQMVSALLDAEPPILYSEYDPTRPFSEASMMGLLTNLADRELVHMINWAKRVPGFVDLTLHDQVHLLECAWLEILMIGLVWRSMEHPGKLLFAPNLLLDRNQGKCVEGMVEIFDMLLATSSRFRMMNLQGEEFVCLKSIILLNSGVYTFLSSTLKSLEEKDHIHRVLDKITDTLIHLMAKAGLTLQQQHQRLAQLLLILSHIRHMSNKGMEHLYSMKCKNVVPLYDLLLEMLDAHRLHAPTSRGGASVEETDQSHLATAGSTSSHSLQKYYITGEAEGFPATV
Summary of the method: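 In this cell-based reporter format, GripTite HEK293 cells harbouring ER-alpha-UAS-bla were grown overnight with 2% charcoal-stripped FBS, dosed with DMSO-dissolved compounds, then challenged with 17beta-estradiol. After 18 hr at 37C, beta-lactamase activity was detected by FRET fluorescence.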

[7] = qHTS assay to identify small molecule antagonists of the estrogen receptor alpha (ER-alpha) signaling pathway - cell viability counter screen (AID 743074; calls by dose curve; further: nearly all actives have a fitted effect of over 45% in size)
[8] = target: Estrogen receptor (Homo sapiens) (UniProt P03372); experiment: qHTS assay to identify small molecule agonists of the estrogen receptor alpha (ER-alpha) signaling pathway (AID 743075; calls by dose curve)
[9] = target: Estrogen receptor (Homo sapiens) (UniProt P03372); experiment: qHTS assay to identify small molecule agonists of the estrogen receptor alpha (ER-alpha) signaling pathway using the BG1 cell line (AID 743079); further: nearly all actives have a fitted effect of over 20% in size; further: potency means the concentration at half of the fitted maximal effect
[10] = qHTS assay to identify small molecule antagonists of the estrogen receptor alpha (ER-alpha) signaling pathway using the BG1 cell line (AID 743080; calls by dose curve;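 further: BG1 cells stimulated with 17beta-estradiol alongside compound; series mostly up to about 70 µM; nearly all actives have a fitted effect of over 25% in size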)
Summary of the method: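 Endogenous full-length ER-alpha in BG1-Luc-4E2 cells drives a stably integrated 4×ERE luciferase gene; compounds were tested against 17beta-estradiol over 21.5 h, with luminescence and multiplexed viability fluorescence recorded.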

[11] = target: Aromatase (Homo sapiens) (UniProt P11511); experiment: qHTS assay to identify aromatase inhibitors (AID 743083); further: nearly all actives have a fitted effect of over 55% in size; further: potency means the concentration at half of the fitted maximal effect
Chain of Aromatase (Homo sapiens) (P11511 whole entry, looked up): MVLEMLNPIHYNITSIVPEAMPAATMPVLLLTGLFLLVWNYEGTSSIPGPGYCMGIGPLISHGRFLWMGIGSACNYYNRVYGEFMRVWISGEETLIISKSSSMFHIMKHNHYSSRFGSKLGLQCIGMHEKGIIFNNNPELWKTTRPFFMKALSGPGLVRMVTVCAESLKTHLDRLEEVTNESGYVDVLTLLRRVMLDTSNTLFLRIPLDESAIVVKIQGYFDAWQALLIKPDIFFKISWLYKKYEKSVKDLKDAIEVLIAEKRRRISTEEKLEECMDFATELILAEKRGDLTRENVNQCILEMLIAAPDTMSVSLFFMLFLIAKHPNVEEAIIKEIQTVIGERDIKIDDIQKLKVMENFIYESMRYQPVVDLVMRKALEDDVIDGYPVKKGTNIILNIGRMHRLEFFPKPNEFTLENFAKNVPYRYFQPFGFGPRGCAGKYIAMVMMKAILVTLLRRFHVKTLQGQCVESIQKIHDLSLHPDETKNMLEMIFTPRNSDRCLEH

[12] = qHTS assay to identify small molecule antagonists of the glucocorticoid receptor (GR) signaling pathway - cell viability counter screen (AID 720693); further: nearly all actives have a fitted effect of over 55% in size
[13] = qHTS assay to identify small molecule antagonists of the androgen receptor (AR) signaling pathway - cell viability counter screen (AID 743033; further: nearly all actives have a fitted effect of over 45% in size)
[14] = qHTS assay to identify small molecule antagonists of the androgen receptor (AR) signaling pathway using the MDA cell line - cell viability counter screen (AID 743041; further: nearly all actives have a fitted effect of over 45% in size)
Summary of the method: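 Compound exposure lasted 16 h at 37C in MDA-kb2 AR-luc cells stimulated with R1881. Protease-based CellTiter-Fluor reagent was applied for the final 30 min and fluorescence measured.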

[15] = tested on: thyroid hormone receptor (rat, GH3 cells); experiment: qHTS assay to identify small molecule agonists of the thyroid receptor (TR) signaling pathway (AID 743066; calls by dose curve)
[16] = qHTS assay to identify small molecule antagonists of the estrogen receptor alpha (ER-alpha) signaling pathway using the BG1 cell line - cell viability counter screen (AID 743081);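 further: compound given together with 17beta-estradiol as the ER stimulus; series mostly up to about 70 µM; nearly all actives have a fitted effect of over 45% in size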
[17] = target: Androgen receptor (Homo sapiens) (UniProt P10275); experiment: qHTS assay to identify small molecule agonists of the androgen receptor (AR) signaling pathway using the MDA cell line (AID 743040; further: nearly all actives have a fitted effect of over 20% in size)
Chain of Androgen receptor (Homo sapiens) (P10275 whole entry, looked up): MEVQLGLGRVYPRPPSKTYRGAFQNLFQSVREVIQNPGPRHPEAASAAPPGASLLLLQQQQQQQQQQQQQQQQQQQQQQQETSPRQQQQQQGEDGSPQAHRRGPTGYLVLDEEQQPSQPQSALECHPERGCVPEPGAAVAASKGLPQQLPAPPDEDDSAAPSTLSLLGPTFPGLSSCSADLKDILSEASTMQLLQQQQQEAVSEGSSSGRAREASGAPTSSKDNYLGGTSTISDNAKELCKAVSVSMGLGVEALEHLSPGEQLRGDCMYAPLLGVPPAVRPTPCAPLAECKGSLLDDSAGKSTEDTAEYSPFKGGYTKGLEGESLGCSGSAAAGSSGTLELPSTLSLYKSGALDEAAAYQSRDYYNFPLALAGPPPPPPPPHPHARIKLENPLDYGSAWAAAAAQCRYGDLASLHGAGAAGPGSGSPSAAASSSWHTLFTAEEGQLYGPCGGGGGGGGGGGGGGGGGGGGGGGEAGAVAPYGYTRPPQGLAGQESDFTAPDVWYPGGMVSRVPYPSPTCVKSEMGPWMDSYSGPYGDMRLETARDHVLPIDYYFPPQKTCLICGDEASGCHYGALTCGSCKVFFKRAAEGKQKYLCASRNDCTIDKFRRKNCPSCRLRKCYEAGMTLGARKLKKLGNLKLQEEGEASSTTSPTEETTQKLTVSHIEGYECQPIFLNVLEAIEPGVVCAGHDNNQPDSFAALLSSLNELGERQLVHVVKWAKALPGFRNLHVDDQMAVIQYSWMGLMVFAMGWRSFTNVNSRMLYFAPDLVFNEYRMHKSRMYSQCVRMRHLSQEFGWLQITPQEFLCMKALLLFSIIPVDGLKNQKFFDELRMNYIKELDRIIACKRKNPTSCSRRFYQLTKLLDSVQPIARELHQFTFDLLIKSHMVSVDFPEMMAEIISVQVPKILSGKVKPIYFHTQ
Summary of the method: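 Testing was done with the MDA-kb2 AR-luc line, a human breast carcinoma stably transfected with MMTV-luciferase containing AR and GR response elements. Cells were exposed 16 h at 37C before ONE-Glo luminescence detection.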

[18] = target: Androgen receptor (Homo sapiens) (UniProt P10275); experiment: qHTS assay to identify small molecule antagonists of the androgen receptor (AR) signaling pathway using the MDA cell line (AID 743042; further: nearly all actives have a fitted effect of over 55% in size)
Summary of the method: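 MDA-kb2 breast carcinoma cells carrying MMTV-luciferase (AR/GR responsive) were co-treated with compounds and the agonist R1881 for 16 h at 37C. Inhibition read as ONE-Glo luminescence; CellTiter-Fluor fluorescence measured in parallel for cytotoxicity.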

[19] = qHTS assay to identify aromatase inhibitors - cell viability counter screen (AID 743084)

Measured: Potency

O[C@@H](CNC[C@H](O)[C@H]1CCc2cc(F)ccc2O1)[C@@H]1CCc2cc(F)ccc2O1
active: [1] 6.68 µM | [2] 13.3 µM | [3] 11.9 µM | [4] 10.6 µM | [5] 9.44 µM | [6] 26.8 µM [inconclusive] | [11] 33.5 µM
inactive: [7] | [8] | [9] | [10]

CS(=O)(=O)c1ccc([C@@H](C[C@H]2CCC(=O)C2)C(=O)Nc2cnccn2)cc1Cl
not listed: [1] | [2] | [3] | [6] | [17] | [18] | [19]
inactive: all other assays above

COc1cc(OC)c2ccc(=O)oc2c1
active: [3] 68.6 µM
not listed: [1] | [2] | [4] | [16]
inactive: all other assays above

c1ccc(CNc2ncnc3c2ncn3C2CCCCO2)cc1 (stereo not drawn)
active: [3] 61.1 µM | [9] 3.44 µM
not listed: [1] | [2] | [4] | [10] | [17] | [18]
inactive: all other assays above

CC(C)(C)C(O)/C=C/c1ccc2c(c1)OCO2 (stereo not drawn)
not listed: [1] | [2] | [3] | [9] | [16] | [17] | [18]
inactive: all other assays above

O=C(O)c1cccc(C[C@@H]2COc3ccc(OCc4nc5cc(F)ccc5s4)cc3[C@@H]2O)c1
active: [2] 68.7 µM
not listed: [1] | [3] | [4] | [17] | [18]
inactive: all other assays above

Nc1nc2ccc(OC(F)(F)F)cc2s1
inactive: [12] | [14] | [15] | [6] | [7] | [16] | [11] | [19]
active: [9] 5.96 µM

CCCCOC(=O)CCCCC(=O)OCCCC
inactive: [12] | [3] | [13] | [14] | [4] | [5] | [15] | [7] | [16] | [19]

CCN(CC)C(=O)N1CCN(C)CC1
inactive: [12] | [2] | [3] | [14] | [7] | [16] | [11] | [19]

CC(C)C(O)C(C)(C)CO (stereo not drawn)
not listed: [4] | [12] | [13] | [17] | [18]
inactive: all other assays above
